Results published in PubChem BioAssay AID1159580 (chemical genetic matrix, 2015).
Hit rate of the full screen: of about 5,500 compounds, about 2,000 (36%) were called active. Roughly 18% stayed inconclusive and do not appear here. Cut-off read from the data, not from the text of the source: active = normalized growth mostly below about 0.91 (no sharp cut-off); inconclusive = no clear call, values can overlap the other calls; inactive = mostly above about 0.92. The list shows a part of the results.

Assay: chemical genetic growth profiling, strain panel (AID 1159580);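 note: tested at 20 µM; growth read once vehicle control cultures reached saturation at 30 °C; 1 = growth at the plate median or of vehicle wells; lower values mean less growth of the strain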
Conditions: growth OD
[1] = S. cerevisiae deletion strains, locus YAL013W, strain DEP1, stronger effect = lower value
[2] = S. cerevisiae deletion strains, locus YBR229C, strain ROT2, stronger effect = lower value
[3] = S. cerevisiae deletion strains, locus YDL101C, strain DUN1, stronger effect = lower value
[4] = S. cerevisiae deletion strains, locus YDL134C, strain PPH21, stronger effect = lower value
[5] = S. cerevisiae deletion strains, locus YDR150W, strain NUM1, stronger effect = lower value
[6] = S. cerevisiae deletion strains, locus YEL061C, strain CIN8, stronger effect = lower value
[7] = S. cerevisiae deletion strains, locus YGR078C, strain PAC10, stronger effect = lower value
[8] = S. cerevisiae deletion strains, locus YHR030C, strain SLT2, stronger effect = lower value
[9] = S. cerevisiae deletion strains, locus YHR087W, strain rtc3, stronger effect = lower value
[10] = S. cerevisiae deletion strains, locus YJR043C, strain POL32, stronger effect = lower value
[11] = S. cerevisiae deletion strains, locus YJR075W, strain HOC1, stronger effect = lower value
[12] = S. cerevisiae deletion strains, locus YKL190W, strain CNB1, stronger effect = lower value
[13] = S. cerevisiae deletion strains, locus YLR039C, strain RIC1, stronger effect = lower value
[14] = S. cerevisiae deletion strains, locus YLR058C, strain SHM2 (second series), stronger effect = lower value
[15] = S. cerevisiae deletion strains, locus YLR085C, strain ARP6, stronger effect = lower value
[16] = S. cerevisiae deletion strains, locus YLR262C, strain YPT6, stronger effect = lower value
[17] = S. cerevisiae deletion strains, locus YML094W, strain GIM5, stronger effect = lower value
[18] = S. cerevisiae deletion strains, locus YMR219W, strain ESC1, stronger effect = lower value
[19] = S. cerevisiae deletion strains, locus YMR263W, strain SAP30, stronger effect = lower value
[20] = S. cerevisiae deletion strains, locus YMR307W, strain GAS1, stronger effect = lower value
[21] = S. cerevisiae deletion strains, locus YNL153C, strain GIM3, stronger effect = lower value
[22] = S. cerevisiae deletion strains, locus YNL298W, strain CLA4 (second series), stronger effect = lower value
[23] = S. cerevisiae deletion strains, locus YNL322C, strain KRE1, stronger effect = lower value
[24] = S. cerevisiae deletion strains, locus YNR030W, strain Alg12, stronger effect = lower value
[25] = S. cerevisiae deletion strains, locus YPL055C, strain LGE1, stronger effect = lower value
[26] = S. cerevisiae deletion strains, locus YPL241C, strain CIN2, stronger effect = lower value
[27] = S. cerevisiae deletion strains, locus YPR135W, strain CTF4, stronger effect = lower value

Measured: normalized growth

O=C1C=C(Cl)CC(c2ccc(C(F)(F)F)cc2)C1 (stereo not drawn)
inactive: [1] 1 | [2] 0.988 | S. cerevisiae deletion strains, locus YCL061C, strain MRC1, stronger effect = lower value 1.01 | [3] 0.995 | [4] 1.03 | [5] 1.1 | [6] 1.03 | [7] 1.01 | [8] 0.987 | [9] 0.975 | [10] 1.01 | [11] 1.02 | [12] 0.983 | [13] 0.936 | [14] 0.986 | [15] 1.06 | [16] 0.94 | [17] 1.04 | [18] 1.01 | [19] 0.989 | [20] 1.01 | S. cerevisiae deletion strains, locus YNL128W, strain TEP1, stronger effect = lower value 0.987 | [21] 0.992 | [22] 0.985 | [23] 0.991 | [24] 1.02 | [25] 1.14 | [26] 1.02 | [27] 1.03 | S. cerevisiae strains, strain wild type, stronger effect = lower value 0.971

CC(=O)C1C(=O)CC(c2ccc(Cl)cc2)CC1=O (stereo not drawn)
active: [1] 0.342 | [2] 0.454 | [3] 0.425 | [4] 0.854 | [5] 0.489 | [6] 0.867 | [7] 0.463 | [8] 0.199 | [9] 0.541 | [10] 0.585 | [11] 0.444 | [12] 0.848 | [13] 0.218 | [14] 0.761 | [15] 0.529 | [16] 0.219 | [18] 0.562 | [19] 0.268 | [20] 0.218 | [21] 0.512 | [23] 0.796 | [24] 0.855 | [25] 0.211 | [26] 0.845
inactive: [17] 0.901 | [22] 0.849 | S. cerevisiae deletion strains, locus YOL006C, strain TOP1, stronger effect = lower value 0.774 | [27] 0.718
